In PubChem BioAssay (EPA / NIEHS) one finds outcome and AC50 data, which are given here for 10 compounds.

The target in assay [1] is human CYP2C9, CYP2C9 (gene 1559) (UniProt P11712). Put plainly: NVS_ADME_hCYP2C9: NovaScreen (NVS) CYP450-related Enzyme Activity (ADME) Assay for human CYP2C9 (AID 2283108). A digest of the protocol:
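Recombinant human CYP2C9 expressed in SF9 cells, fluorogenic substrate, fluorescence read 0.75 h after dosing. Chemicals first run in duplicate at 10 uM, with actives followed in concentration series; loss of signal versus acetonitrile baseline.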

Assay [2] has as its target rat CYP2A1, Cyp2a1 (gene 24894) (UniProt P11711). Put plainly: NVS_ADME_rCYP2A1: NovaScreen (NVS) CYP450-related Enzyme Activity (ADME) Assay for rat CYP2A1 (AID 2283114; active means hit-call score of the fitted dose curve at least 0.9, where 1 is the maximum; inactive means score below 0.9). As to the method:
(§1) NVS_ADME_rCYP2A1 is a biochemical, single-readout assay that uses extracted gene-proteins in a cell-free assay. Measurements were taken 0.75 hour after chemical dosing in a 96-well plate.NVS_ADME_rCYP2A1 is one of one assay component(s) measured or calculated from the NVS_ADME_rCYP2A1 assay. It is designed to make measurements of enzyme activity, a form of enzyme reporter, as detected with fluorescence intensity signals by Fluorescence technology.Data from the assay component NVS_ADME_rCYP2A1 was analyzed into 1 assay endpoint. This assay endpoint, NVS_ADME_rCYP2A1, was analyzed in the positive analysis fitting direction relative to Acetonitrile as the negative control and baseline of activity. Using a type of enzyme reporter, loss-of-signal activity can be used to understand changes in the enzymatic activity as they relate to the gene Cyp2a1. Furthermore, this assay endpoint can be referred to as a primary readout, because this assay has produced multiple assay endpoints where this one serves a enzymatic activity function. To generalize the intended target to other relatable targets, this assay endpoint is annotated to the cyp intended target family, where the subfamily is xenobiotic metabolism.
(§2) Binding assays used specific radioligands (tritiated, iodinated) with non-radioactive competitive displacement ligands in agonist or antagonist protocols (as indicated) and various reference compounds and inhibitors to titrate specific binding to receptors and transporters. Most enzyme assays (CYPs, kinases, phosphatases, proteases, HDACs) used recombinant protein and specific substrates (fluorescence mostly, some colorimetric and radioactive) and inhibitors, followed by a biochemical separation of substrate and product. All assays for the biochemical HTS were initially run in duplicate at a single concentration (10 uM for CYP450 assays and 25 uM for all others). Assay-chemical combinations meeting a pre-defined threshold (e.g., 30% inhibition and other criteria defined below) were then run in singleton concentration-response format with maximum concentration of 20 uM for CYPs and 50 uM for all others. Each assay was run with positive and negative controls, and concurrent controls on every plate. The follow-up (secondary) screen tested active chemical-pairs in concentration series, as well as a few additional assays not tested in the primary screen, some selected negative inactives, and several cases re-run in the concentration series for confirmatory purposes.

The target in assay [3] is Cytochrome P450 3A4 (Homo sapiens) (UniProt P08684). Put plainly: NVS_ADME_hCYP3A4: NovaScreen (NVS) CYP450-related Enzyme Activity (ADME) Assay for human CYP3A4 (AID 2283110). The gist of the method:
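Recombinant CYP3A4 from insect cells, fluorescence enzyme read-out, 0.33 h after chemical addition. Acetonitrile = negative control/baseline. Primary HTS: 10 uM in duplicate; actives re-tested in concentration series.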

The target in assay [4] is rat CYP2A2, Cyp2a2 (gene 24895) (UniProt P15149). Nature of the assay: NVS_ADME_rCYP2A2: NovaScreen (NVS) CYP450-related Enzyme Activity (ADME) Assay for rat CYP2A2 (AID 2283116). A digest of the protocol:
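Compounds first tested in duplicate at 10 uM, then in singleton concentration series up to 20 uM when over threshold. Activity of the recombinant enzyme read by fluorescence at 0.2 h, normalised to acetonitrile vehicle.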

For assay [5], the target named is rat CYP2C11, Cyp2c11 (gene 29277) (UniProt P08683). Put plainly: NVS_ADME_rCYP2C11: NovaScreen (NVS) CYP450-related Enzyme Activity (ADME) Assay for rat CYP2C11 (AID 2283118). On the procedure: as §1, with “NVS_ADME_rCYP2C11” for “NVS_ADME_rCYP2A1”, “0.33” for “0.75”, “plate.NVS_ADME_rCYP2C11” for “plate.NVS_ADME_rCYP2A1”, “NVS_ADME_rCYP2C11,” for “NVS_ADME_rCYP2A1,”, “Cyp2c11.” for “Cyp2a1.”
Sequence of rat CYP2C11, Cyp2c11 (gene 29277) (P08683 whole entry, looked up): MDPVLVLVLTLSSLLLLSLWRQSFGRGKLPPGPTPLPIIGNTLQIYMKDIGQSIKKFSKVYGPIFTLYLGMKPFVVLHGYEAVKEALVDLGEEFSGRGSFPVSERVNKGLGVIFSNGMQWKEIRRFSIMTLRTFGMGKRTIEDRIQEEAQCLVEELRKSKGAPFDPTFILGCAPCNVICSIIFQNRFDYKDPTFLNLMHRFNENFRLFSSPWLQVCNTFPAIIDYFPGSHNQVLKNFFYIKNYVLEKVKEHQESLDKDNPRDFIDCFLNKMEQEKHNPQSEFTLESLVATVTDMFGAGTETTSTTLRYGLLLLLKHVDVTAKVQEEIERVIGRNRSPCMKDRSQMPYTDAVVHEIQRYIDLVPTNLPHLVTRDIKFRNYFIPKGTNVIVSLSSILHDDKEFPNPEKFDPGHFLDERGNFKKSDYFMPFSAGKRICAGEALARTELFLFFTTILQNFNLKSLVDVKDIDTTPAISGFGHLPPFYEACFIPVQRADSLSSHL
as §2, with “Assay-chemical combinations meeting a pre-defined threshold (e.g., 30% inhibition and other criteria defined below) were then run in singleton concentration-response format with maximum concentration of 20 uM for CYPs and 50 uM for all others.” left out

Assay [6] deals with rat CYP2C13, Cyp2c13 (gene 171521) (UniProt P20814). Put plainly: NVS_ADME_rCYP2C13: NovaScreen (NVS) CYP450-related Enzyme Activity (ADME) Assay for rat CYP2C13 (AID 2283121). The gist of the method: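 Inhibition is read as decreased fluorescent product formation, referenced to acetonitrile vehicle. Cell-free recombinant rat Cyp2c13 reaction ran 0.75 hour; compounds first at 10 uM in duplicate, then concentration series for actives.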
Sequence of rat CYP2C13, Cyp2c13 (gene 171521) (P20814 whole entry, looked up): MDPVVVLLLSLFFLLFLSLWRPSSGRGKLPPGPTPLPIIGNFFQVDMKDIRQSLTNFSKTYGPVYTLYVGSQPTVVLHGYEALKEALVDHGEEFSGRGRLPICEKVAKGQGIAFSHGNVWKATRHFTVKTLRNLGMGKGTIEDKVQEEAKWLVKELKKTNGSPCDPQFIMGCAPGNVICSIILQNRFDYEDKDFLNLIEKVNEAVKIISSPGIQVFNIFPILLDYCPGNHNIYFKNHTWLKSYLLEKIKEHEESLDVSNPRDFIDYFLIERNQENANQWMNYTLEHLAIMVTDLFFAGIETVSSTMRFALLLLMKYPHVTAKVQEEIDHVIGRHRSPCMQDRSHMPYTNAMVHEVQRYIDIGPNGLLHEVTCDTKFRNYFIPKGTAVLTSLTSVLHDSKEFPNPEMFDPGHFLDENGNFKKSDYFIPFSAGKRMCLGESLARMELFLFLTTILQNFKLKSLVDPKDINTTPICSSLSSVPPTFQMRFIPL

The subject of the next assay is rat CYP3A1, gene 25642. Nature of the assay: NVS_ADME_rCYP3A1: NovaScreen (NVS) CYP450-related Enzyme Activity (ADME) Assay for rat CYP3A1 (AID 2283126). A digest of the protocol:
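Compounds went first at 10 uM duplicate, then to series with 20 uM maximum. Fluorescence from substrate turnover by the recombinant enzyme was measured 0.5 h post-dosing, inhibition scored against acetonitrile vehicle.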

For assay [7], the target named is human CYP2D6, CYP2D6 (gene 1565) (UniProt P10635). Nature of the assay: NVS_ADME_hCYP2D6: NovaScreen (NVS) CYP450-related Enzyme Activity (ADME) Assay for human CYP2D6 (AID 2283107). A digest of the protocol: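 Fluorescence readout of recombinant CYP2D6 (insect-cell derived) activity after 1 h incubation with test chemical. Acetonitrile served as baseline, loss-of-signal direction. Single-concentration duplicate screening at 10 uM preceded concentration-response retesting.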
Sequence of human CYP2D6, CYP2D6 (gene 1565) (P10635 whole entry, looked up): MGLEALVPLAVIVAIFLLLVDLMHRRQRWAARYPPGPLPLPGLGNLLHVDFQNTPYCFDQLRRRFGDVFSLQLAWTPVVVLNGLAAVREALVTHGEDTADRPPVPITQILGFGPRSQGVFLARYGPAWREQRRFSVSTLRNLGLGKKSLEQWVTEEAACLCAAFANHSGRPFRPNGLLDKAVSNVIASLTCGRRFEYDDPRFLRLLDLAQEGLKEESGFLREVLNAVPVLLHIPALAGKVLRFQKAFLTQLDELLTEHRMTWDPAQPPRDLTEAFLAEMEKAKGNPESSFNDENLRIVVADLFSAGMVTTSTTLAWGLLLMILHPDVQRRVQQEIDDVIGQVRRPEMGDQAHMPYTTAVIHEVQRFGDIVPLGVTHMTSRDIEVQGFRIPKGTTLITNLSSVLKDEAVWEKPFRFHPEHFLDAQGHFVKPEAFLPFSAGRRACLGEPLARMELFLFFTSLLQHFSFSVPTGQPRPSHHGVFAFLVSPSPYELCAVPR

Values joined by “and” are separate entries in the source; they are usually repeats but may differ in a detail not shown here. Equal values may be shown once. Records with an inconclusive call do not appear. Where a structure was tested more than once in an assay, its records may differ in their call. Active and inactive are the calls of the source. How the source made its calls, unless noted: active means hit-call score of the fitted dose curve at least 0.9, where 1 is the maximum; inconclusive means response in the unintended direction; inactive means score below 0.9.

Sequence of Cytochrome P450 3A4 (Homo sapiens) (P08684 whole entry, looked up): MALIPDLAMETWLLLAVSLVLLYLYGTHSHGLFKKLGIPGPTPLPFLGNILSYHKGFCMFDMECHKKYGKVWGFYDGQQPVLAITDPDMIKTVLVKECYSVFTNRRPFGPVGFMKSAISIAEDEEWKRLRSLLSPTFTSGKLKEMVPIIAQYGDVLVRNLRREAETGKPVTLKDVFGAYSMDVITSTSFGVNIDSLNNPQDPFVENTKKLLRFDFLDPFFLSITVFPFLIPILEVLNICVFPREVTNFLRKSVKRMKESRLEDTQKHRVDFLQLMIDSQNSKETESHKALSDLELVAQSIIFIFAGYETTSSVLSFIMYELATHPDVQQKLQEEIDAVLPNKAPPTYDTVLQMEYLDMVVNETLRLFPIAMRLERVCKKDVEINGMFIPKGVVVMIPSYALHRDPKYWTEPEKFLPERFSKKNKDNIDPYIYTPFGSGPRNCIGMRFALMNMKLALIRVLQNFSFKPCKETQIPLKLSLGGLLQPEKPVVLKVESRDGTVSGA
Sequence of rat CYP2A2, Cyp2a2 (gene 24895) (P15149 whole entry, looked up): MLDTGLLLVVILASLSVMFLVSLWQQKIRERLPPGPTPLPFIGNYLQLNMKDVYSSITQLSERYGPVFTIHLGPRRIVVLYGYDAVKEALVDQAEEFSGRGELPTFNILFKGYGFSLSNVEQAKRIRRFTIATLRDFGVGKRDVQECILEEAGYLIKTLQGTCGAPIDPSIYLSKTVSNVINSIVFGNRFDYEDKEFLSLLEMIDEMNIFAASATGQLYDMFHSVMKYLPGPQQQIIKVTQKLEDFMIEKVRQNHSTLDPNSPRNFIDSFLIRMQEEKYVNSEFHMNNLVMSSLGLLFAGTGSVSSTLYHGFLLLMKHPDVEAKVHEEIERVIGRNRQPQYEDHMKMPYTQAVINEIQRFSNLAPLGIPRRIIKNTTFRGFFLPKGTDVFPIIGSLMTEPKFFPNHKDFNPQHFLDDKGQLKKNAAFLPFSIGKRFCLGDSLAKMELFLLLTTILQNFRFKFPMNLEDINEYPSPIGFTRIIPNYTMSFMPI
Sequence of human CYP2C9, CYP2C9 (gene 1559) (P11712 whole entry, looked up): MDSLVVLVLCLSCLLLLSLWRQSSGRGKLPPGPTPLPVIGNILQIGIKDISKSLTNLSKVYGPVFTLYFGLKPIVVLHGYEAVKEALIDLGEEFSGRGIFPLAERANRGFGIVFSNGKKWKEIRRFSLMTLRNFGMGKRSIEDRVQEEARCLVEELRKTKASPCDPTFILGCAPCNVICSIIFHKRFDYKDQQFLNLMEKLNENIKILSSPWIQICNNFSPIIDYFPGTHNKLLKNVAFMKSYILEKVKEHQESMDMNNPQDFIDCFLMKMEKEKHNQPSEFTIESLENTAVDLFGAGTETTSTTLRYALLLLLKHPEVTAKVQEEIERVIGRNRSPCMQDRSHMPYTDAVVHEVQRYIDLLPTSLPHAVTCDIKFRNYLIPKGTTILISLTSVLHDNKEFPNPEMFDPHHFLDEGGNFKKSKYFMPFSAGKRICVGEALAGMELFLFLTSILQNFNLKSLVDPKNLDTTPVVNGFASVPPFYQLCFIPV
Sequence of rat CYP2A1, Cyp2a1 (gene 24894) (P11711 whole entry, looked up): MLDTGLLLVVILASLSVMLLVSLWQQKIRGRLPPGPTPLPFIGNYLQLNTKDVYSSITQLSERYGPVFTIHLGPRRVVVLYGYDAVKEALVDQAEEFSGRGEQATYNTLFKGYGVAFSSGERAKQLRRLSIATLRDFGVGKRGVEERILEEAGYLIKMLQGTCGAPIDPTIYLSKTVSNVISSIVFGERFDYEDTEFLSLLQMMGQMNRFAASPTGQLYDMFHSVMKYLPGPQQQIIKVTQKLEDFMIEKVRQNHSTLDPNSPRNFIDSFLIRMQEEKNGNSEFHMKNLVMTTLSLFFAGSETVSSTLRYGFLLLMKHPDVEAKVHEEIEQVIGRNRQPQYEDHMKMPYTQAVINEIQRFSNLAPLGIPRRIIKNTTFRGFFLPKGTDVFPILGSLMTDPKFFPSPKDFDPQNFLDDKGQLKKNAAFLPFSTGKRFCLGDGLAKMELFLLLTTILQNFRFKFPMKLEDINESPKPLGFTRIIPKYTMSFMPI

In the case of `CCCCCOC(=O)COc1cc(N2C(=O)C3=C(CCCC3)C2=O)c(F)cc1Cl`, the compound was classed as inactive in assay [1] and in assay [2].
Regarding `CC(C)(C)[C@@H](O)[C@@H](Cc1ccc(Cl)cc1)n1cncn1`, the AC50 (commonly the concentration at which the activity in the assay is half-maximal) in assay [1] was 6.81 µM (active); in assay [3] it was 2.68 µM (active); in assay [2], 1.7 µM (active); in assay [4] it was 34.8 nM (active); in assay [5], 2.05 µM (active); in assay [6], 0.37 µM (active). Further, the AC50 in the assay on rat CYP3A1, gene 25642 was 3.44 µM (active).
Turning to `O=C(c1ccc(O)cc1O)c1ccc(O)cc1O`, in assay [3], the AC50 was 5.88 µM (active).
In the case of `Cc1nn(C)c(Oc2ccccc2)c1C=NOCc1ccc(C(=O)OC(C)(C)C)cc1`, the result in assay [4] and in assay [6] was inactive.
`COC(=O)c1c(Cl)nn(C)c1S(=O)(=O)NC(=O)Nc1nc(OC)cc(OC)n1`: the AC50 in assay [1] is 2.89 µM (active).
In the case of `CCN(Cc1c(F)cccc1Cl)c1c([N+](=O)[O-])cc(C(F)(F)F)cc1[N+](=O)[O-]`, the AC50 in the assay with rat CYP3A1, gene 25642 is 6.19 µM (active).
`CCC(O)=C1C(=O)CC(C(=O)O)CC1=O` (stereo not given): the outcome in assay [3] was inactive.
As for `CCOC(=O)[C@H](C)Oc1ccc(Oc2nc3ccc(Cl)cc3o2)cc1`, in assay [4], the AC50 is 10000 nM (active).
For the compound `CC(=O)[C@H]1CC[C@H]2[C@@H]3CCC4=CC(=O)CC[C@]4(C)[C@H]3CC[C@]12C`, the AC50 in assay [1] is 7.34 µM (active); in assay [3] it was 5.46 µM (active) and 2.77 µM (active); in assay [4], 3.07 µM (active) and 7.82 µM (active) and 6.94 µM (active); in assay [5], 3.08 µM (active) and 6.76 µM (active). In addition, the call in assay [1] was inactive.
With `N#CSCSc1nc2ccccc2s1`, the AC50 in assay [7] is 1.99 µM (active) and 1.9 µM (active); in assay [1], 1.77 µM (active) and 5.62 µM (active); in assay [5] it was 9.17 µM (active); in the assay with rat CYP3A1, gene 25642 it was 10.1 µM (active).
